According to PubChem BioAssay:

Tests used:
[1] = target: Tumor necrosis factor receptor superfamily member 10B (Homo sapiens) (UniProt O14763); assay: viability loss of caspase-8 NB7 cells with TRAIL – with/without TRAIL, luminescence panel, confirmation (AID 651596); details: NB7 neuroblastoma + caspase-8, TRAIL sensitization, NB7 Caspase-8, with TRAIL, mean of runs, at 10 µM, stronger effect = higher value
[2] = as above; details: NB7 neuroblastoma + caspase-8, without TRAIL, NB7 Caspase-8, without TRAIL, mean of runs, at 10 µM

Sequence of Tumor necrosis factor receptor superfamily member 10B (Homo sapiens) (O14763 whole entry, looked up): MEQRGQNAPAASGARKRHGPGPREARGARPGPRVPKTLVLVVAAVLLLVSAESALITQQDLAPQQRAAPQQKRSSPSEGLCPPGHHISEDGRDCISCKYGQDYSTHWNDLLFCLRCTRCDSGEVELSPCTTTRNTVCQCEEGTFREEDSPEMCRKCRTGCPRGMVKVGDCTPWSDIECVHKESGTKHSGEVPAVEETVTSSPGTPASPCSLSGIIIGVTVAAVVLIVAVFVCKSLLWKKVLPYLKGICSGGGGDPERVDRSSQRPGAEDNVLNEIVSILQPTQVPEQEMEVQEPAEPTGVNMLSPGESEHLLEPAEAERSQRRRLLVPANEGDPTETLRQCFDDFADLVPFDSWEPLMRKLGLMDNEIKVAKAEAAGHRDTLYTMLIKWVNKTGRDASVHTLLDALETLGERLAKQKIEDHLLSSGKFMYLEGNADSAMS

Structure (SMILES)	activity [1] [%]	activity [2] [%]
Cc1ccc(NC(=O)COc2ccccc2[N+](=O)[O-])nc1	60.5	62.8
Cc1cc(C(=O)Nc2sc3c(c2C#N)CCC(C)C3)no1 (stereo not drawn)	58.6	52.6
Cc1ccc2oc(/N=C(\N)NC(=O)C3CC3)nc2c1	56.4	71
CN(C)S(=O)(=O)c1ccc(-c2csc(N/N=C/c3ccco3)n2)cc1	81	77.8
CCOc1cc(NC(=O)CCl)c(OCC)cc1NC(=O)CCl	96.6	98.5
C=CCOc1cccc(/C=C/c2nc3ccccc3c(=O)[nH]2)c1	66.8	64.8
Cc1ccccc1C(=O)N1CCN(c2ccc(NC(=O)c3ccc([N+](=O)[O-])o3)cc2)CC1	86	99.5
COc1ccc(OC)c(NC(=O)c2cc(-c3cc(Cl)ccc3O)n[nH]2)c1	33.7	34.1
O=C(NCCN1CCOCC1)NC1(C(F)(F)F)Oc2ccc(Cl)cc2O1 (stereo not drawn)	32.6	26.8
COC(=O)[C@@H]1Cc2c([nH]c3ccccc23)C(C)(C)N1C(=O)CCl	99	98
Cc1cccn2c(=O)c3cc(C(=O)NCCc4ccccc4)c(=N)n(Cc4ccco4)c3nc12	19.5	5.95
Cc1nnc(NC(=O)c2nc(S(=O)(=O)Cc3ccccc3C)ncc2Cl)s1	94.7	89.8
COc1ccc(OC)c(Nc2nc(N)nc(CCl)n2)c1	99	97.5
COc1ccc(-c2cn3cc(C)ccc3n2)cc1OC	74.7	77
Cc1cccc(NC(=S)N/N=C/c2ccc([N+](=O)[O-])s2)c1	37.4	36.1
CCOC(=O)Cc1csc(NC(=O)c2cc3c(s2)CCCC3)n1	56.7	58.8
Fc1ccc(/C=N/Nc2nc(-c3cccnc3)nc3ccccc23)cc1	50.8	19.2
C[n+]1c(-c2ccccc2)cc2c(=Cc3ccccc3)c3ccccc3n21	73.1	75.4
Cc1ccc(NC(=O)Cn2ncc(Cl)c(Cl)c2=O)cc1S(=O)(=O)N1CCCCC1	86.5	99.5
CCC(C)N(CC(=O)Nc1cccc(C)c1C)C(=O)CCl (stereo not drawn)	99.5	99.3
CCOc1ccc(C(=O)Nc2cc(C)ccn2)cc1	95.2	96.3
COC(=O)c1ccc2nc(-c3ccc4c(c3)OCO4)cn2c1	74.5	76

Structure (SMILES)	activity [1] [%]	activity [2] [%]
O=C1CCCCC(=O)[C@H](OC(=O)c2ccccc2)C[C@H](c2ccccc2)O1	2.17	2.2
CCOC(=O)c1nn(-c2ccc3c(c2)OCCO3)cc1O	60	57
C=C(C)c1nc(Oc2ccccc2)nc(Oc2ccccc2)n1	77	77.6
O=C1[C@H]2[C@@H](/C=C/c3ccccc3)N3C(=O)CN(CC4CC4)C(=O)[C@@]3(Cc3ccccc3)[C@H]2C(=O)N1c1ccccc1	73.9	97.8
O=C(OCn1ncc(Cl)c(Cl)c1=O)c1ccccc1Cl	99.1	99.3
Nc1nc2ccccc2n1C(=O)c1ccccc1	87.9	85.9
O=c1c(-c2ccc3c(c2)OCCO3)coc2cc(OC3OC(CO)C(O)C(O)C3O)ccc12 (stereo not drawn)	51.8	53.9
CC(C)c1ccc(OCc2cccc(C(=O)N/N=C/c3cccnc3)c2)cc1	47.6	45.3
COc1cccc(N=c2oc3ccc(OC)cc3cc2-c2nc3ccccc3[nH]2)c1	12.8	18.1
Cc1cc(N2CCOCC2)n2ncc(-c3ccccc3)c2n1	66.8	52.8
c1csc(-c2ccc(N3CCOCC3)nn2)c1	69.5	69.4
O=C(Cn1ncc(Cl)c(Cl)c1=O)NCC1CCCCC1	98.9	99.1
COc1ccccc1NC(=O)c1nc(S(=O)(=O)Cc2ccccc2)ncc1Cl	90.7	99.2
CCOC(=O)c1ccc(NC(=O)c2ccc(C)c(S(=O)(=O)N3CCOCC3)c2)cc1	79.3	69.1
Cn1cnc(Sc2ncnc3nc[nH]c23)c1[N+](=O)[O-]	62.5	72.5
C/C(=N/NC(=O)c1ccccn1)c1ccco1	35.1	41.5
COc1ccc2[nH]c(C(=O)Nc3cccc(C)n3)cc2c1	58.8	59.5
O=C(Nc1ccc(-c2nc3ccccc3[nH]2)cc1)C1CCCO1 (stereo not drawn)	79.5	71
Cc1ccc(NC(=O)c2ccccc2)s1	40.7	32
FC(F)(F)c1cc(Cl)c2nc(-c3ccccc3)cn2c1	65	76.1
Nc1nccc(-c2cc(-c3ccc(Cl)cc3Cl)no2)n1	62.4	56.9
CCc1ccc(Nc2n[n+](-c3ccccc3)c(-c3ccc(N(CC)CC)cc3)s2)cc1	45.2	41.2
